The panel holds about 83,000 compounds, 20% with a hit somewhere; the sample as a whole holds those more often.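 Each cell line was grown in a 96-well plate and treated with one concentration of compound for 48 hours. Values below 10 were considered active.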 Calls of active or inactive are those of the source.
What follows are compounds tested on OVCAR-5 ovarian (assay: NCI-60 one-dose screen, 48 h (100 = growth as untreated, 0 = no growth, -100 = all killed)). Settings: 10 µM unless noted.

SMILES | growth
Cc1ccc(Cc2cnc(NC(=O)/C=C/c3cccc(C)c3)s2)cc1 | 20.9% (inactive)
CC1(C)[C@@H](O)CC[C@]2(C)[C@H]3CC[C@@H]4[C@H]5[C@H](C(=O)/C=C/c6ccc(C(F)(F)F)cc6)CC[C@]5(CO)CC[C@@]4(C)[C@]3(C)CC[C@@H]12 | 109% (inactive)
COc1cc2ncnc(Nc3ccc(OCc4cccc(F)c4)c(Cl)c3)c2cc1NC(=O)C1CCCC1 | 88.9% (inactive)
C=C(C)[C@@H]1CC[C@]2(c3nnc(-c4ccncc4)o3)CC[C@]3(C)[C@H](CC[C@@H]4[C@@]5(C)CCC(=O)NC(C)(C)[C@@H]5CC[C@]43C)[C@@H]12 | 112% (inactive)
CCc1cccc(CC)c1NC(=O)c1sc2nc3c(cc2c1N)CCCC3 | 95.3% (inactive)
CCc1ccccc1NC(=O)c1sc2nc3c(cc2c1N)CCCC3 | 79.3% (inactive)
O=Cc1nc2ccccc2[nH]1 | 104% (inactive)
C[C@@H]1CCCCCCCCC[C@H](O)C(=O)C[C@@H](SC[C@@H](O)C(=O)O)C(=O)O1 | 104% (inactive)
C=C(C)[C@@H]1CC[C@]2(C(=O)N3CCN(CC)CC3)CC[C@]3(C)[C@H](CC[C@@H]4[C@@](C)(CCC(=O)N5CCN(CC)CC5)[C@H](C(=C)C)CC[C@]43C)[C@@H]12 | 72.3% (inactive)
Brc1ccc(Cn2nnnc2-c2ccn(-c3ccccc3)n2)cc1 | 32% (inactive)
CCCCN1CCCCn2c1nc1c2c(=O)n(C)c(=O)n1C | 117% (inactive)
CCCCC[C@H]1CC=C2C(=O)C=C[C@@H]2CC=CCCCC(=O)O[C@@H](CCCCC)CC=C2C(=O)C=C[C@@H]2CC=CCCCC(=O)O[C@@H](CCCCC)CC=C2C(=O)C=C[C@@H]2CC=CCCCC(=O)O1 | -23.7% [8.75 µM] (active)
CC(C)=CCC[C@](C)(O)[C@H]1CC[C@]2(C)[C@@H]1CC[C@@H]1[C@@]3(C)C/C(=C/c4cccc([N+](=O)[O-])c4)C(=O)C(C)(C)[C@@H]3CC[C@]12C | 94.1% (inactive)
Cn1cc(-c2csc(-c3cn(CCNC(=O)OC(C)(C)C)c4ccc(F)cc34)n2)c2cccnc21 | 95.3% (inactive)
CN1CCN(CCOc2ccc(-c3cnc4c(-c5ccccc5F)cnn4c3)cc2)CC1 | 80.4% (inactive)
Cc1cc(N2CCCCC2)nc(N(CCCNc2ccnc3cc(Cl)ccc23)Cc2ccco2)n1 | 41.5% (inactive)
Brc1ccc2c(c1)c(-c1nc(-c3c[nH]c4ncccc34)cs1)cn2CCCN1CCCCC1 | 32.3% (inactive)
NC1=C(C/C(N)=N\O)C(c2ccccc2Cl)c2c(ccc3ccccc23)O1 (stereo not given) | 100% (inactive)
O=C1Nc2ccccc2/C1=C/c1cn(CCCn2c3ccccc3c(=O)c3ccccc32)c2ccccc12 | 103% (inactive)
COC(=O)[C@]12CC[C@@H](C)[C@H](C)[C@@H]1C1=CC[C@@H]3[C@@]4(C)C(c5ncon5)=C[C@@](C)(CO)C4=CC[C@@]3(C)[C@]1(C)CC2 | -56.2% (active)
c1ccc(CN2C(c3ccccc3)=Nc3ccccc3C2c2c[nH]c3ccccc23)cc1 (stereo not given) | 60.7% (inactive)
CC1(C)NCCC[C@]2(C)[C@H]3CC[C@@H]4[C@H]5[C@H](C(=O)/C=C/c6ccccn6)CC[C@]5(CO)CC[C@@]4(C)[C@]3(C)CC[C@@H]12 | 97.9% (inactive)
Cc1cccc(C)c1NCc1nc(-c2ccccc2)n[nH]1 | 95.6% (inactive)
COc1cccc(-c2nn(-c3ccccc3)cc2-c2ccnc(NCCNS(=O)(=O)c3cccc(F)c3)c2)c1 | 64.9% (inactive)
N#C/C(=C\c1ccc(-c2ccc(Cl)cc2)o1)c1nc(-c2ccco2)cs1 | 61.8% (inactive)
COc1cc(-c2cc3cc(O)ccc3oc2=O)cc(OC)c1OC | 88.8% (inactive)

What follows are compounds tested on OVCAR-4 ovarian in the same assay as above. Settings: 10 µM unless noted.

SMILES | growth
COc1cc(-c2cc3ncccc3c3nc(OCCN(C)C)c4cccnc4c23)cc(OC)c1OC | -43.9% (active)
CN(C)CCCC1(c2ccc(F)cc2)OCc2cc(-c3ccc(C(F)(F)F)nc3)ccc21 (stereo not given) | 66.4% (inactive)
Cn1cc(-c2csc(-c3cn(CCNC(=O)OC(C)(C)C)c4ccccc34)n2)c2cccnc21 | 49.2% (inactive)
N#CC1=C(N)Oc2c(c(N)nn2-c2ccccc2)C1c1ccc(Cl)cc1Cl (stereo not given) | 95.7% (inactive)
CCN1CCN(C(=O)[C@]23CC[C@@H](C)[C@H](C)[C@H]2C2=CC[C@@H]4[C@@]5(C)C/C(=C/c6cccc(OC)c6OC)C(=O)C(C)(C)[C@@H]5CC[C@@]4(C)[C@]2(C)CC3)CC1 | 24.5% (inactive)
Cc1csc(Nc2nc(-c3ccc(Cl)cc3)nc(C(Cl)(Cl)Cl)n2)n1 | 95.5% (inactive)
COc1ccc(/C=C(\C#N)c2cc3ccccc3n2S(C)(=O)=O)cc1 | 93.4% (inactive)
Cc1cc(Cl)c2c(N(C)C)cccc2n1 | 108% (inactive)
O=C1c2ccccc2NC(c2cn(-c3ccccc3)nc2-c2cccs2)N1Cc1ccccc1 (stereo not given) | 87.1% (inactive)
COCCNC1=C(Cl)C(=O)c2ccccc2C1=O | 93.6% (inactive)
Oc1ccc(Nc2ccccc2)cc1 | 70.5% (inactive)
COC(=O)[C@]12CC[C@@H](C)[C@H](C)[C@@H]1C1=CC[C@@H]3[C@@]4(C)C[C@@H](OC(C)=O)[C@H](OC(C)=O)[C@@](C)(COC(C)=O)[C@@H]4[C@H](O)C[C@@]3(C)[C@]1(C)CC2 | 19.3% (inactive)
Cc1c(C)c2c(c(C)c1NC(=O)CCCCCCC(=O)O)CCC(C)(CCCC(C)CCCC(C)CCCC(C)C)O2 (stereo not given) | 58.5% (inactive)
Cc1ccc(Cc2cnc(NC(=O)/C=C/c3cccc(C)c3)s2)cc1 | 12.9% (inactive)
CC1(C)[C@@H](O)CC[C@]2(C)[C@H]3CC[C@@H]4[C@H]5[C@H](C(=O)/C=C/c6ccc(C(F)(F)F)cc6)CC[C@]5(CO)CC[C@@]4(C)[C@]3(C)CC[C@@H]12 | 38.4% (inactive)
COc1cc2ncnc(Nc3ccc(OCc4cccc(F)c4)c(Cl)c3)c2cc1NC(=O)C1CCCC1 | 100% (inactive)
C=C(C)[C@@H]1CC[C@]2(c3nnc(-c4ccncc4)o3)CC[C@]3(C)[C@H](CC[C@@H]4[C@@]5(C)CCC(=O)NC(C)(C)[C@@H]5CC[C@]43C)[C@@H]12 | 89.5% (inactive)
CCc1cccc(CC)c1NC(=O)c1sc2nc3c(cc2c1N)CCCC3 | 78.2% (inactive)
CCc1ccccc1NC(=O)c1sc2nc3c(cc2c1N)CCCC3 | 66.8% (inactive)
O=Cc1nc2ccccc2[nH]1 | 110% (inactive)

SMILES | growth
C[C@@H]1CCCCCCCCC[C@H](O)C(=O)C[C@@H](SC[C@@H](O)C(=O)O)C(=O)O1 | 110% (inactive)
C=C(C)[C@@H]1CC[C@]2(C(=O)N3CCN(CC)CC3)CC[C@]3(C)[C@H](CC[C@@H]4[C@@](C)(CCC(=O)N5CCN(CC)CC5)[C@H](C(=C)C)CC[C@]43C)[C@@H]12 | 77.4% (inactive)
Brc1ccc(Cn2nnnc2-c2ccn(-c3ccccc3)n2)cc1 | 72.7% (inactive)
CCCCN1CCCCn2c1nc1c2c(=O)n(C)c(=O)n1C | 107% (inactive)
CCCCC[C@H]1CC=C2C(=O)C=C[C@@H]2CC=CCCCC(=O)O[C@@H](CCCCC)CC=C2C(=O)C=C[C@@H]2CC=CCCCC(=O)O[C@@H](CCCCC)CC=C2C(=O)C=C[C@@H]2CC=CCCCC(=O)O1 | 22.4% [8.75 µM] (inactive)
CC(C)=CCC[C@](C)(O)[C@H]1CC[C@]2(C)[C@@H]1CC[C@@H]1[C@@]3(C)C/C(=C/c4cccc([N+](=O)[O-])c4)C(=O)C(C)(C)[C@@H]3CC[C@]12C | 82.5% (inactive)
Cn1cc(-c2csc(-c3cn(CCNC(=O)OC(C)(C)C)c4ccc(F)cc34)n2)c2cccnc21 | 43.8% (inactive)
CN1CCN(CCOc2ccc(-c3cnc4c(-c5ccccc5F)cnn4c3)cc2)CC1 | 63.6% (inactive)
Cc1cc(N2CCCCC2)nc(N(CCCNc2ccnc3cc(Cl)ccc23)Cc2ccco2)n1 | 39.8% (inactive)
Brc1ccc2c(c1)c(-c1nc(-c3c[nH]c4ncccc34)cs1)cn2CCCN1CCCCC1 | 48.4% (inactive)
NC1=C(C/C(N)=N\O)C(c2ccccc2Cl)c2c(ccc3ccccc23)O1 (stereo not given) | 110% (inactive)
O=C1Nc2ccccc2/C1=C/c1cn(CCCn2c3ccccc3c(=O)c3ccccc32)c2ccccc12 | 88.1% (inactive)
COC(=O)[C@]12CC[C@@H](C)[C@H](C)[C@@H]1C1=CC[C@@H]3[C@@]4(C)C(c5ncon5)=C[C@@](C)(CO)C4=CC[C@@]3(C)[C@]1(C)CC2 | 5.83% (active)
c1ccc(CN2C(c3ccccc3)=Nc3ccccc3C2c2c[nH]c3ccccc23)cc1 (stereo not given) | 27.1% (inactive)
CC1(C)NCCC[C@]2(C)[C@H]3CC[C@@H]4[C@H]5[C@H](C(=O)/C=C/c6ccccn6)CC[C@]5(CO)CC[C@@]4(C)[C@]3(C)CC[C@@H]12 | 35.9% (inactive)
Cc1cccc(C)c1NCc1nc(-c2ccccc2)n[nH]1 | 102% (inactive)
COc1cccc(-c2nn(-c3ccccc3)cc2-c2ccnc(NCCNS(=O)(=O)c3cccc(F)c3)c2)c1 | 31.1% (inactive)
N#C/C(=C\c1ccc(-c2ccc(Cl)cc2)o1)c1nc(-c2ccco2)cs1 | 4.22% (active)
COc1cc(-c2cc3cc(O)ccc3oc2=O)cc(OC)c1OC | 97.3% (inactive)

Source: PubChem BioAssay (NCI)
